Data from PubChem BioAssay AID1159580 (chemical genetic matrix, 2015).
“And” between values parts separate entries of the source, which are not always exact repeats. Equal values may be shown once. Screen size: about 5,500 compounds; about 2,000 (36%) were called active. Another 18% or so got no clear call; they are omitted. Rule as the data show it: active = normalized growth mostly below about 0.91 (no sharp cut-off); inconclusive = no clear call, values can overlap the other calls; inactive = mostly above about 0.92. The list shows a part of the results.

Assay: chemical genetic growth profiling, strain panel (AID 1159580);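 also: tested at 20 µM; growth read once vehicle control cultures reached saturation at 30 °C; 1 = growth at the plate median or of vehicle wells; lower values mean less growth of the strain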
Conditions: S. cerevisiae deletion strains, growth OD

Measured: normalized growth

CN1CCc2cccc3c2C1Cc1ccc(O)c(O)c1-3 (stereo not drawn)
active: locus YAL021C, strain ccr4, stronger effect = lower value 0.83 | locus YAL026C, strain drs2, stronger effect = lower value 0.862 | locus YAL030W, strain snc1, stronger effect = lower value 0.866 | locus YBL061C, strain skt5, stronger effect = lower value 0.865 | locus YBR023C, strain chs3, stronger effect = lower value 0.85 | locus YBR231C, strain swc5, stronger effect = lower value 0.785 | locus YBR279W, strain paf1, stronger effect = lower value 0.924 | locus YCL011C, strain gbp2, stronger effect = lower value 0.883 | locus YCL061C, strain MRC1 (second series), stronger effect = lower value 0.611 | locus YDR069C, strain doa4, stronger effect = lower value 0.573 | locus YDR297W, strain sur2, stronger effect = lower value 0.88 | locus YDR334W, strain swr1, stronger effect = lower value 0.873 | locus YDR363W, strain ESC2, stronger effect = lower value 0.823 | locus YDR392W, strain spt3, stronger effect = lower value 0.534 | locus YER015W, strain faa2, stronger effect = lower value 0.784 | locus YER155C, strain BEM2 (second series), stronger effect = lower value 0.861 | locus YFR010W, strain ubp6, stronger effect = lower value 0.882 | locus YGL173C, strain kem1, stronger effect = lower value 0.725 | locus YHR013C, strain ard1, stronger effect = lower value 0.818 | locus YHR027C, strain rpn1, stronger effect = lower value 0.826 | locus YHR142W, strain chs7, stronger effect = lower value 0.867 | locus YJL095W, strain BCK1 (second series), stronger effect = lower value 0.906 | locus YJL164C, strain tpk1, stronger effect = lower value 0.874 | locus YJL166W, strain qcr8, stronger effect = lower value 0.742 | locus YJL187C, strain SWE1, stronger effect = lower value 0.887
inactive: locus YAL013W, strain DEP1, stronger effect = lower value 1.01 | locus YAL040C, strain CLN3, stronger effect = lower value 0.989 | locus YBR009C, strain hhf1, stronger effect = lower value 0.929 | locus YBR021W, strain FUR4, stronger effect = lower value 1.01 | locus YBR171W, strain sec66, stronger effect = lower value 0.949 | locus YBR229C, strain ROT2, stronger effect = lower value 1.01 | locus YCL016C, strain dcc1, stronger effect = lower value 0.925 | locus YCL029C, strain bik1, stronger effect = lower value 0.995 | locus YCL069W, strain vba3, stronger effect = lower value 0.978 | locus YCR088W, strain abp1, stronger effect = lower value 0.986 | locus YDL005C, strain med2, stronger effect = lower value 1.02 | locus YDL035C, strain GPR1, stronger effect = lower value 1.04 | locus YDL040C, strain nat1, stronger effect = lower value 0.977 | locus YDL074C, strain BRE1, stronger effect = lower value 1.01 | locus YDL101C, strain DUN1, stronger effect = lower value 1.01 | locus YDL134C, strain PPH21, stronger effect = lower value 1.03 | locus YDL185W, strain tfp1, stronger effect = lower value 1 | locus YDL192W, strain arf1, stronger effect = lower value 0.997 | locus YDR001C, strain nth1, stronger effect = lower value 1.01 | locus YDR101C, strain arx1, stronger effect = lower value 0.973 | locus YDR137W, strain rgp1, stronger effect = lower value 0.996 | locus YDR159W, strain sac3, stronger effect = lower value 0.987 | locus YDR162C, strain NBP2, stronger effect = lower value 1.03 | locus YDR195W, strain ref2 1.02 | locus YDR318W, strain mcm21, stronger effect = lower value 0.992 | locus YDR335W, strain msn5, stronger effect = lower value 0.923 | locus YDR388W, stronger effect = lower value 0.993 | locus YDR502C, strain sam2, stronger effect = lower value 0.999 | locus YEL003W, strain gim4, stronger effect = lower value 0.942 | locus YEL037C, strain rad23, stronger effect = lower value 0.962 | locus YEL061C, strain CIN8 (second series), stronger effect = lower value 0.971 | locus YEL061C, strain CIN8, stronger effect = lower value 1.01 | locus YER002W, strain NOP16, stronger effect = lower value 0.982 | locus YER016W, strain bim1, stronger effect = lower value 0.979 | locus YER110C, stronger effect = lower value 0.985 | locus YER111C, strain swi4, stronger effect = lower value 0.996 | locus YER155C, strain BEM2, stronger effect = lower value 1 | locus YER167W, strain BCK2, stronger effect = lower value 1.03 | locus YGL078C, strain dbp3, stronger effect = lower value 0.983 | locus YGL086W, strain mad1, stronger effect = lower value 1 | locus YGL167C, strain pmr1, stronger effect = lower value 0.985 | locus YGL227W, strain vid30, stronger effect = lower value 1.02 | locus YGL240W, strain doc1, stronger effect = lower value 0.929 | locus YGL248W, strain PDE1, stronger effect = lower value 1.01 | locus YGL253W, strain hxk2, stronger effect = lower value 0.969 | locus YGR135W, strain pre9, stronger effect = lower value 1 | locus YGR229C, strain SMI1, stronger effect = lower value 1.02 | locus YGR252W, strain gcn5, stronger effect = lower value 1.01 | locus YHR030C, strain SLT2, stronger effect = lower value 1.01 and 1.02 | locus YHR079C, strain IRE1 (second series), stronger effect = lower value 0.994 | locus YHR079C, strain IRE1, stronger effect = lower value 1.05 | locus YHR094C, strain hxt1, stronger effect = lower value 0.99 | locus YHR129C, strain ARP1, stronger effect = lower value 1.01 | locus YHR200W, strain rpn10, stronger effect = lower value 0.997 | locus YIL066C, strain RNR3, stronger effect = lower value 1.03 | locus YIL073C, strain SPO22, stronger effect = lower value 1.03 | locus YIL125W, strain kgd1, stronger effect = lower value 0.989 | locus YIR030C, strain dcg1, stronger effect = lower value 1 | locus YJL092W, strain hpr5, stronger effect = lower value 0.979 | locus YJL095W, strain BCK1, stronger effect = lower value 0.998 and 1.04 | locus YJL115W, strain asf1, stronger effect = lower value 0.999 | locus YJL129C, strain trk1, stronger effect = lower value 1.07 | locus YJL134W, strain LCB3, stronger effect = lower value 1 | locus YJL154C, strain vps35, stronger effect = lower value 1.01 | locus YJL168C, strain set2, stronger effect = lower value 0.989 | locus YJL187C, strain SWE1 (second series), stronger effect = lower value 1.01 | locus YJR043C, strain POL32, stronger effect = lower value 1.03 | locus YJR066W, strain TOR1, stronger effect = lower value 0.989
